Screens (PubChem BioAssay)
HEK293 tox: qHTS of GLP-1 Receptor Inverse Agonists: Cytotox Screen; 410,000 compounds, 0.13% hits; Potency, µM (series often up to 38.3 µM), without a hit: top-dose activity change, negative = inhibition, hits mostly inhibitors; AID 624418, 2012; HEK293 cAMP-luciferase reporter cells, luminescence, 24 h;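 further: loss of luciferase light is scored as toxicity; on the % scale 0 is the no-effect control and ±100 the full control effect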
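Compound-treated cells are incubated 24 hr at 37 deg C under 5% CO2 after a 12 hour attachment period, then luciferase detection reagent is added and luminescence is measured following 12 min at room temperature; lowered signal indicates toxicity.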
GLP1R ag: qHTS of GLP-1 Receptor Agonists. 380,000 compounds, 0.007% hits. Glucagon-like peptide 1 receptor (Homo sapiens), P43220. HEK293 GLP-1R CRE-luciferase, luminescence, 4-6 h; cells express a hypersensitive GLP-1R form. AID 624172, 2012. Potency, µM (titrated, usually from 45.6 µM), inactives show top-dose activation, usual class: activators; further: % of control where 0% means no effect
RORgamma inh: qHTS for inhibitors of ROR gamma transcriptional activity; Nuclear receptor ROR-gamma (Mus musculus), P51450; Drosophila S2 Gal4-RORgamma UAS-luciferase reporter, 20 h; Potency, µM (highest dose often 53.6 µM), for the others: at the highest dose activity change, negative = inhibition, actives largely listed as inhibitors; 310,000 compounds, 5.4% hits; further: on the % scale 0 is the no-effect control and ±100 the full control effect; nearly all actives have a fitted effect of over 60% in size
Target sequence (P51450 whole entry, looked up, the tested form may be a part): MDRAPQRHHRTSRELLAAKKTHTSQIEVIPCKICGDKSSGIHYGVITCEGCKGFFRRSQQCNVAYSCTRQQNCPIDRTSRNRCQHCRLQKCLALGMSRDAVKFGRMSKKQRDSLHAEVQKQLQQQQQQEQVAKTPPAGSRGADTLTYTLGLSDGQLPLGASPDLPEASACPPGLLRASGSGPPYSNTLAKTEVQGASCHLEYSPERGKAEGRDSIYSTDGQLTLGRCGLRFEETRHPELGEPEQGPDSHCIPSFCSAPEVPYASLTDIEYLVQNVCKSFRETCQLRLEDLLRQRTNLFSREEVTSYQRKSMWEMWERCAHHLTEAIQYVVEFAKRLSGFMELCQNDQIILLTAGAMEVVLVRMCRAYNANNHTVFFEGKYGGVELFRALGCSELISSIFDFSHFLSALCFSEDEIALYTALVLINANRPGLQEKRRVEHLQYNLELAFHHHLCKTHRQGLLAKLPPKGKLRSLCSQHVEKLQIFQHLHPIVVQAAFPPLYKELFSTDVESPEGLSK
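ROR gamma transcriptional activity was tracked as Gal4-UAS luciferase output in stably transfected Drosophila Schneider cells, with compound added 1 hr before 700 uM copper sulfate induction and a 20 hr ambient-temperature incubation.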
Gal4-VP16 FLuc: VP16 counterscreen qHTS for inhibitors of ROR gamma transcriptional activity. Drosophila S2 Gal4-VP16 UAS-luciferase, luminescence, 20 h. Potency, µM (highest dose often 53.6 µM), inactives show at the highest dose activity, negative = inhibition, most hits filed as inhibitors. 310,000 compounds, 3.5% hits. AID 2546, 2010;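 further: Gal4-VP16 expression switched on by copper sulfate through the metallothionein promoter; on the % scale 0 is the no-effect control and ±100 the full control effect; nearly all actives have a fitted effect of over 50% in size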
GLP1R inv ag: qHTS of GLP-1 Receptor Inverse Agonists (Inhibition Mode). HEK293 GLP-1R CRE-luciferase, luminescence, 24 h; GLP-1R form is constitutively active. Potency, µM (highest dose often 38.3 µM), for inactives: top-dose activity change, negative = inhibition, usual class: inhibitors. 410,000 compounds, 1.6% hits. AID 624417, 2012; further: on the % scale 0 is the no-effect control and ±100 the full control effect; nearly all actives have a fitted effect of over 55% in size
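Assay principle: reduced luminescence from a cAMP-responsive reporter in HEK293 cells co-expressing a constitutively active GLP-1R. Conditions: 24 hr compound incubation, 37 deg C, 5% CO2.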
* = called active by the depositor; ? = inconclusive; nt = no result given; [ ] = remark or other dose. This is a sample that favours compounds with a hit; in the whole collection about 5.9% have one here. The call rests on the fitted dose curve; in most records, active means well fitted curve in the direction sought with a large enough effect; inconclusive means small, poorly fitted or top-dose-only effect, or another doubt; inactive means no such curve, though single readings can be large; an effect the other way counts as inactive or inconclusive. Potency means the concentration at half of the fitted maximal effect.

SMILES	HEK293 tox	GLP1R ag	RORgamma inh	Gal4-VP16 FLuc	GLP1R inv ag
COc1ccc(C(=O)N[C@H](C(=O)Nc2nc3c(s2)CCCC3)C(C)C)cc1	-4%	11%	41%	-2%	?
Cc1cccc(/C=C/c2onc(C)c2S(=O)(=O)N2CCC(C(=O)N3CCCCCC3)CC2)c1	-3%	-4%	-19%	-6%	2.8µM*
CCOc1ccc(C(=O)N/N=C(\c2ccccc2)c2ccccn2)cc1	6%	2%	0.2µM*	0.056µM*	?
CC(C)Cn1c(-c2ccccc2F)n[nH]c1=S	-8%	-10%	5.6µM*	10µM*	-5%
COc1ccc(C2CC(c3ccccc3)=NN2c2ccc(/C=N/NC(=O)c3ccncc3)cc2)cc1 (centres undefined)	259%	3%	3.2µM*	7.1µM*	?
Cc1ccc(NC(=O)C(=O)NCC(c2cccnc2)N2CCN(Cc3ccccc3)CC2)cc1Cl (centres undefined)	3%	nt	nt	nt	9%
Cc1ccc(N(C)C(=O)Cn2ncc3c([nH]c4ccccc43)c2=O)cc1C	-9%	nt	nt	nt	-7%
O=C(c1ccccc1)c1nc[nH]c1C(=O)Nc1ccccn1	-6%	0%	13µM*	18µM*	85%
CCCCCCCCCCCCC/C=C/[C@@H](O)[C@H](CO)NCCCCCCCC	nt	nt	-9%	8%	nt
COc1ccc(O[C@H]2C=C[C@@H](c3ccccc3)O[C@H]2CO/N=C2/c3cc(OC)ccc3O[C@@H](c3cccc(OC)c3)[C@H]2O)cc1	nt	nt	2%[10 µM]	5%[10 µM]	nt
O=C(N/N=C/c1c[nH]c2ccc(Br)cc12)c1ccncc1	17%	7%	13µM*	?	8%
CCOc1ccc(CNC(=O)C2CCCN(S(=O)(=O)c3ccc4c(ccn4C)c3)C2)cc1 (centres undefined)	-6%	nt	nt	nt	?
CCOc1ccc(NC(=S)NC(=O)Cc2ccccc2)cc1	?	5%	4µM*	10µM*	?
CN(C)c1ncnc2ccc(-c3ccc4c(c3)OCO4)cc12	nt	nt	-3%	-3%	nt
CC1=Nc2cc(C(=O)NCc3ccccc3Cl)ccc2Sc2c(C)ccc(C)c21	-24%	8%	nt	nt	?
COc1cccc(-c2ccc(SCC(=O)NC3CCCC3)nn2)c1	-2%	-6%	2%	9%	4%
O=S(=O)(c1ccc(Br)cc1)c1cnc2ccccc2n1	-22%	6%	11µM*	?	?
CN(C)CCn1c(=S)[nH]c2ncccc2c1=O	-4%	0%	-5%	-12%[10 µM]	4%
Cc1nn(C)c(C(=O)NNC(=S)Nc2ccc(Cl)cc2)c1[N+](=O)[O-]	10%	-3%	4µM*	?	5%
C[C@H](C(=O)O)c1ccc2cc(O)ccc2c1	nt	nt	-23%	-11%	nt
Cc1cccc(NC(=S)N2CCN(c3ccccn3)CC2)c1	3%	3%	?	?	-16%
CCn1c(COc2ccc(C(C)C)cc2)nnc1SCC(=O)Nc1nccs1	7%	2%	11µM*	?	0%
Cc1cc(C)n(-c2nc3sc4c(c3c3nnc(SC(C)C)n23)CC(C)(C)OC4)n1	-8%	1%	nt	nt	0%
Fc1cccc2sc(Nc3nnc(-c4ccco4)o3)nc12	-12%	-28%	0.13µM*	-8%[0.365 µM]	?
CCC(=O)Nc1ccccc1-c1nc2ccccc2n(C(C)C(=O)Nc2ccc(OC)cc2)c1=O (centres undefined)	1%	nt	nt	nt	17%
COc1ccc(-c2ccc(OC)c(C3C4C=CCCC4(C)C(=O)N3Cc3ccccc3)c2)cc1 (centres undefined)	nt	nt	-13%	6%	nt
Cn1c(/C(C#N)=C(\O)c2cc(Cl)sc2Cl)nc2ccccc21	-7%	-1%	4.5µM*	4.5µM*	-13%
CC12C=CC(=O)C=C1CCC1C2C(O)CC2(C)C1CCC2(O)C(=O)COC(=O)CCC(=O)O (centres undefined)	nt	-2%	nt	nt	nt
O=C(c1ccco1)N1CCC2(CCCN(c3ccncc3)C2)CC1	nt	nt	-12%	2%	nt
Cc1ccc(S(=O)(=O)NCc2ccncc2)cc1C	1%	16%	11µM*	4µM*	1%
